Experimental data from PubChem BioAssay (Tox21).
Inconclusive results are not listed. The source made the active and inactive calls. Unless noted, calls follow the shape of the dose curve; as a rule, active = well fitted curve in the direction sought with a large enough effect in the repeat runs; inconclusive = weak or mixed curves; inactive = no such curve, though single readings can be large; an effect the other way counts as inactive or inconclusive.

Tests used:
[1] = qHTS assay for small molecule agonists of the p53 signaling pathway (AID 651631; calls by dose curve; also: nearly all actives have a fitted effect of over 15% in size)
In short: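 Agonist mode screen using a stably integrated beta-lactamase gene under p53 response elements in HCT-116 cells. Compound exposure lasts 16 h at 37 °C; fluorescence intensity is measured following 2 h FRET substrate loading.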

[2] = qHTS assay for small molecules that induce genotoxicity in human embryonic kidney cells expressing luciferase-tagged ATAD5 (AID 651632); also: nearly all actives have a fitted effect of over 15% in size
In short: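 HEK293T cells carrying a luciferase reporter tagged to ATAD5 were exposed to compound or DMSO vehicle for 16 hr at 37C, 5% CO2. Amplite was added, and after 30 min at room temperature luciferase activity was read as a marker of ATAD5 induction.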

[3] = qHTS assay for small molecule agonists of the p53 signaling pathway - cell viability (AID 651633; calls by dose curve;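 also: p53RE-bla HCT reporter cells with a stable beta-lactamase p53 reporter; series mostly up to about 83 µM; nearly all actives have a fitted effect of over 30% in size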)
In short: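 p53RE-bla cells, seeded at 4,000 per well and rested 5 h at 37 C/5% CO2, received compounds in DMSO for 16 h at 37 C. CellTiter-Glo was then added, and luminescence was read after 30 min at room temperature to gauge cytotoxicity.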

[4] = qHTS assay for small molecules that induce genotoxicity in human embryonic kidney cells expressing luciferase-tagged ATAD5 - cell viability (AID 651634; calls by dose curve; also: nearly all actives have a fitted effect of over 25% in size)
In short: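 HEK293T cells expressing luciferase-tagged ATAD5 were exposed to compound or DMSO for 15.5 hr at 37C, 5% CO2. Viability was then read as live-cell protease activity by CellTiter-Fluor fluorescence after 30 min at 37C.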

[5] = qHTS assay for small molecule disruptors of the mitochondrial membrane potential - cell viability (AID 720634; calls by dose curve;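 also: human HepG2 liver cancer cells; series mostly up to about 83 µM; nearly all actives have a fitted effect of over 20% in size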)
In short: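 HepG2 cells seeded overnight at 37 C, then exposed to compound or DMSO for 1 hr at 37 C, 5% CO2. m-MPI dye added, then CellTiter-Glo for 30 min at room temperature; viability read as ATP luminescence.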

[6] = qHTS assay for small molecule disruptors of the mitochondrial membrane potential (AID 720635)
In short: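 HepG2 cells (2,000/well) attached overnight at 37C, then took compound for 1 hr at 37C, 5% CO2. Mito-MPS dye was added for 30 min; fluorescence was read at 490/535 nm (monomers) and 540/590 nm (aggregates).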

[7] = qHTS assay to test for compound auto fluorescence at 590 nm (red) in HepG2 cells (AID 720674)
In short: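 Intrinsic compound fluorescence in the red window (Ex/Em 540/590 nm) is measured in attached HepG2 cells exposed for 1 hr, DMSO vehicle as baseline, benchmarked to Rose Bengal sodium.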

[8] = qHTS assay to test for compound auto fluorescence at 535 nm (green) in HepG2 cells (AID 720675)
[9] = qHTS assay to test for compound auto fluorescence at 460 nm (blue) in HEK293 cells (AID 720678)
In short: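 Cells were seeded and left to adhere for 4-5 hr at 37C. Compounds were then pin-transferred. After an overnight incubation at 37C under 5% CO2, intrinsic fluorescence at 405/460 nm was measured and referenced to triamterene.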

[10] = qHTS assay to test for compound auto fluorescence at 590 nm (red) in HEK293 cells (AID 720679)
In short: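 Each well held 2,000 HEK293 cells in medium containing 10% dialyzed FBS. Following 4-5 hr attachment at 37C, 23 nL test compound or DMSO was added; plates sat overnight, and red fluorescence (540/590nm) was recorded.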

[11] = qHTS assay to test for compound auto fluorescence at 535 nm (green) in HEK293 cells (AID 720680)
[12] = qHTS assay to test for compound auto fluorescence at 460 nm (blue) in HEK293 cell free culture (AID 720681)
In short: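 Test compounds were pinned into cell-free culture medium (DMEM with 10% FBS) and fluorescence was read directly at Ex/Em 405/460 nm. Signals were expressed as fluorescence equivalents of triamterene, with DMSO vehicle as control.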

[13] = qHTS assay to test for compound auto fluorescence at 535 nm (green) in HEK293 cell free culture (AID 720682)
In short: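 No cells present: wells hold DMEM supplemented with 10% FBS, into which compound or vehicle is pinned. Green emission is then recorded (485 nm excitation, 535 nm emission) and scaled to fluorescein.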

[14] = qHTS assay to test for compound auto fluorescence at 590 nm (red) in HEK293 cell free culture (AID 720683)
In short: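 Tox21 10K library compounds were pinned into cell-free DMEM with 10% FBS and fluorescence was read at excitation 540 nm. Activity is expressed as Rose Bengal sodium equivalency.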

[15] = qHTS assay to test for compound auto fluorescence at 590 nm (red) in HepG2 cell free culture (AID 720684)
In short: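 Red fluorescence (540 nm excitation, 590 nm emission) was measured after compound transfer into cell-free MEM supplemented with 10% FBS. Values are equivalencies against Rose Bengal sodium.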

[16] = qHTS assay to test for compound auto fluorescence at 460 nm (blue) in HepG2 cell free culture (AID 720685)
In short: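 Compound (23 nL) or DMSO pinned into cell-free MEM with 10% FBS; blue fluorescence read at 405/460 nm excitation/emission, expressed as auto-fluorescence equivalency to triamterene.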

[17] = qHTS assay to test for compound auto fluorescence at 535 nm (green) in HepG2 cell free culture (AID 720686)
[18] = qHTS assay to test for compound auto fluorescence at 460 nm (blue) in HepG2 cells (AID 720687)
In short: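 Cells (2,000/well in MEM with 10% FBS) attached overnight at 37 C, then were exposed to compound or DMSO for 1 hr at 37 C, 5% CO2. Fluorescence read at Ex/Em 405/460 nm, expressed as triamterene-equivalent signal.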

[19] = target: Glucocorticoid receptor (Homo sapiens) (UniProt P04150); experiment: qHTS assay to identify small molecule agonists of the glucocorticoid receptor (GR) signaling pathway (AID 720691; active = well fitted activation curve with a large enough effect in the signal ratio in the repeat runs, not every such curve was filed as active; the % refers to the signal ratio)
In short: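 GR-bla HeLa cells (beta-lactamase reporter under glucocorticoid response element) were plated 4 h at 37 C/5% CO2, given compounds in DMSO, and incubated 18 h at 37 C. LiveBLAzer B/G FRET substrate was added for 2 h at room temperature, then fluorescence intensity read.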

[20] = target: Glucocorticoid receptor (Homo sapiens) (UniProt P04150); experiment: qHTS assay to identify small molecule antagonists of the glucocorticoid receptor (GR) signaling pathway (AID 720692; active = well fitted inhibition curve with a large enough effect in the signal ratio in the repeat runs, not every such curve was filed as active; the % refers to the signal ratio)
In short: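 GR-bla HeLa cells (beta-lactamase reporter under glucocorticoid response element) were pre-plated 4 h at 37 C, treated with compounds plus 5 nM dexamethasone (final) for 18 h, then read by LiveBLAzer B/G FRET fluorescence after 2 h.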

[21] = qHTS assay to identify small molecule antagonists of the glucocorticoid receptor (GR) signaling pathway - cell viability counter screen (AID 720693); also: nearly all actives have a fitted effect of over 55% in size
[22] = qHTS assay for identifying genotoxic compounds that show differential cytotoxicity against isogenic chicken DT40 cell lines with known DNA damage response pathways - wild type cell line (AID 743012); also: nearly all actives have a fitted effect of over 60% in size
In short: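 Parental DNA repair-proficient DT40 cells, 300 per well, were pre-incubated ~0.5 h at 37 C/5% CO2, pin-dosed with compounds in DMSO, then incubated 40 h. Viability was read as CellTiter-Glo luminescence after 30 min at room temperature.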

[23] = qHTS assay for identifying genotoxic compounds that show differential cytotoxicity against isogenic chicken DT40 cell lines with known DNA damage response pathways - Rev3 mutant cell line (AID 743014); also: nearly all actives have a fitted effect of over 55% in size
[24] = qHTS assay for identifying genotoxic compounds that show differential cytotoxicity against isogenic chicken DT40 cell lines with known DNA damage response pathways - Rad54/Ku70 mutant cell line (AID 743015); also: nearly all actives have a fitted effect of over 60% in size
[25] = qHTS assay to identify small molecule antagonists of the androgen receptor (AR) signaling pathway - cell viability counter screen (AID 743033; also: nearly all actives have a fitted effect of over 45% in size)
[26] = target: Androgen receptor (Homo sapiens) (UniProt P10275); experiment: qHTS assay to identify small molecule antagonists of the androgen receptor (AR) signaling pathway (AID 743035; active = well fitted inhibition curve with a large enough effect in the signal ratio in the repeat runs, not every such curve was filed as active; the % refers to the signal ratio)
In short: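 HEK293 cells stably carrying a UAS-driven beta-lactamase reporter (AR-UAS-bla GripTite) were plated for 4 h at 37C, then given compound and the agonist R1881 and incubated 16 h. Reporter activity was read by LiveBLAzer B/G FRET fluorescence after 2 h at room temperature.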

[27] = target: Androgen receptor (Homo sapiens) (UniProt P10275); experiment: qHTS assay to identify small molecule agonists of the androgen receptor (AR) signaling pathway (AID 743036; active = well fitted activation curve with a large enough effect in the signal ratio in the repeat runs, with a control signal flat, not every such curve was filed as active; the % refers to the signal ratio)
In short: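 Quantitative HTS of the Tox21 10K library in HEK293 cells bearing a stably integrated UAS-controlled beta-lactamase reporter. Compound exposure lasted 16 h at 37C. Reporter activity was detected by FRET substrate fluorescence after 2 h at room temperature.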

[28] = target: Androgen receptor (Homo sapiens) (UniProt P10275); experiment: qHTS assay to identify small molecule agonists of the androgen receptor (AR) signaling pathway using the MDA cell line (AID 743040; also: nearly all actives have a fitted effect of over 20% in size)
In short: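 MDA-kb2 breast carcinoma cells stably carrying an MMTV-driven luciferase reporter (AR- and GR-responsive) were seeded and held 5 h at 37C, 0% CO2, then exposed to compounds in DMSO for 16 h. Luminescence was read 30 min after ONE-Glo addition.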

[29] = target: Androgen receptor (Homo sapiens) (UniProt P10275); experiment: qHTS assay to identify small molecule antagonists of the androgen receptor (AR) signaling pathway using the MDA cell line (AID 743042; also: nearly all actives have a fitted effect of over 55% in size)
In short: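 MDA-kb2 cells (human breast carcinoma, stably carrying an MMTV-luciferase reporter responsive to AR and GR) were plated at 3,000 cells/well and preincubated 5 hr at 37C, then given compound plus R1881 agonist for 16 h. ONE-Glo luminescence was read.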

[30] = qHTS assay to identify small molecule antagonists of the thyroid receptor (TR) signaling pathway (AID 743065); also: series mostly up to about 70 µM; nearly all actives have a fitted effect of over 55% in size
In short: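 GH3.TRE-Luc rat pituitary cells carrying two TR response elements driving luciferase were plated for 4 h, given compound plus 1 nM T3 (final), and incubated 23.5 h at 37 C. ONE-Glo luminescence measured reporter inhibition; CellTiter-Fluor fluorescence tracked cytotoxicity.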

[31] = system: thyroid hormone receptor (rat, GH3 cells); experiment: qHTS assay to identify small molecule agonists of the thyroid receptor (TR) signaling pathway (AID 743066; calls by dose curve)
[32] = target: Estrogen receptor (Homo sapiens) (UniProt P03372); experiment: qHTS assay to identify small molecule antagonists of the estrogen receptor alpha (ER-alpha) signaling pathway (AID 743069; active = well fitted curve in the direction sought with a large enough effect in the signal ratio in the repeat runs, not every such curve was filed as active; the % refers to the signal ratio)
In short: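 HEK293 cells stably carrying an ER-alpha-UAS-bla beta-lactamase reporter were pre-cultured overnight in 2% charcoal-stripped FBS medium. Test compounds in DMSO were added together with 17beta-estradiol for 18 hr at 37C. Read-out was fluorescence after 2 hr with LiveBLAzer B/G FRET substrate at room temperature.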

[33] = qHTS assay to identify small molecule antagonists of the estrogen receptor alpha (ER-alpha) signaling pathway - cell viability counter screen (AID 743074; calls by dose curve; also: nearly all actives have a fitted effect of over 45% in size)
[34] = target: Estrogen receptor (Homo sapiens) (UniProt P03372); experiment: qHTS assay to identify small molecule agonists of the estrogen receptor alpha (ER-alpha) signaling pathway (AID 743075; calls by dose curve)
[35] = target: Estrogen receptor (Homo sapiens) (UniProt P03372); experiment: qHTS assay to identify small molecule agonists of the estrogen receptor alpha (ER-alpha) signaling pathway using the BG1 cell line (AID 743079); also: nearly all actives have a fitted effect of over 20% in size
[36] = qHTS assay to identify small molecule antagonists of the estrogen receptor alpha (ER-alpha) signaling pathway using the BG1 cell line (AID 743080; calls by dose curve; also: series mostly up to about 70 µM; nearly all actives have a fitted effect of over 25% in size)
In short: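 Antagonist mode: compounds in DMSO were pinned onto BG1-Luc-4E2 cells alongside 17beta-estradiol agonist, incubated 21.5 h, and ERE-driven luciferase measured with ONE-Glo. Cytotoxicity was multiplexed using CellTiter-Fluor fluorescence.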

[37] = qHTS assay to identify small molecule antagonists of the estrogen receptor alpha (ER-alpha) signaling pathway using the BG1 cell line - cell viability counter screen (AID 743081);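 also: compound given together with 17beta-estradiol as the ER stimulus; series mostly up to about 70 µM; nearly all actives have a fitted effect of over 45% in size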
Aromatase (Homo sapiens) = Aromatase (Homo sapiens) (UniProt P11511); experiment: qHTS assay to identify aromatase inhibitors (AID 743083)
[38] = qHTS assay to identify aromatase inhibitors - cell viability counter screen (AID 743084)
[39] = qHTS assay to identify small molecule that activate the aryl hydrocarbon receptor (AhR) signaling pathway - cell viability counter screen (AID 743086);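 also: HepG2 liver cells carrying the AhR DRE luciferase reporter; series mostly up to about 70 µM; nearly all actives have a fitted effect of over 45% in size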
In short: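 HepG2-AhR-luc (HG2L7.5c1) cells, 4000/well, were preincubated 5 h at 37C, exposed to compound in qHTS format for 24 hr at 37C, then given CellTiter-Fluor for 30 min; viability was read as fluorescence in the reporter wells.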

[40] = target: Peroxisome proliferator-activated receptor gamma (Homo sapiens) (UniProt P37231); experiment: qHTS assay to identify small molecule agonists of the peroxisome proliferator-activated receptor gamma (PPARg) signaling pathway (AID 743094; active = well fitted activation curve with a large enough effect in the signal ratio in the repeat runs, not every such curve was filed as active; the % refers to the signal ratio)
In short: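 GeneBLAzer PPARg UAS-bla HEK293H cells carrying a stably integrated beta-lactamase reporter were pre-incubated 5 h at 37C, then exposed to compounds in DMSO for 17 h at 37C; LiveBLAzer B/G FRET substrate was added for 1 h at room temperature and fluorescence read.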

[41] = qHTS assay to identify small molecule antagonists of the estrogen related receptor (ERR) signaling pathway - cell viability counter screen (AID 1224818);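 also: series mostly up to about 46 µM; viability measured after 17.5 h of compound exposure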
In short: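 ERR reporter cells plated 6 h at 37 C/5% CO2, then compounds in DMSO pin-transferred and incubated 17.5 h at 37 C. Viability read as CellTiter-Fluor fluorescence after 30 min at 37 C.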

[42] = qHTS assay to identify small molecule antagonists of the estrogen related receptor (ERR) signaling pathway (AID 1224819;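 also: luminescence from an ERR-driven luciferase reporter measured with One-Glo reagent; series mostly up to about 46 µM; nearly all actives have a fitted effect of over 50% in size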)
In short: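 ERR reporter cells were plated at 2,000 cells/well and left 6 h at 37 C/5% CO2 before pin-tool transfer of compounds in DMSO. After 18 h at 37 C, One-Glo was added and luminescence was read 30 min later at room temperature.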

[43] = qHTS assay to identify small molecule agonists of the estrogen related receptor (ERR) signaling pathway (AID 1224820)
In short: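 Quantitative HTS of the LOPAC library used NTP ERR reporter cells treated 18 h at 37 C. Signal is luminescence after One-Glo addition and a 30 min room-temperature incubation.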

[44] = system: estrogen-related receptor alpha (ERRalpha) with PGC-1alpha coactivator, human; experiment: qHTS assay to identify small molecule antagonists of the estrogen related receptor signaling pathway with the pleiotropic PPARgamma coactivator (PGC) (AID 1224821; calls by dose curve;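 also: series mostly up to about 46 µM; lower luminescence signal means antagonism of PGC/ERR signalling; nearly all actives have a fitted effect of over 50% in size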)
In short: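 Quantitative HTS for antagonism: PGC/ERR cells received compounds after 6 h attachment and were incubated 18 h at 37 C, with luminescence (One-Glo) as the endpoint.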

[45] = qHTS assay to identify small molecule antagonists of the estrogen related receptor signaling pathway with the pleiotropic PPARgamma coactivator (PGC) cell viability counter screen (AID 1224822; also: series mostly up to about 46 µM)
In short: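 PGC/ERR cells were seeded at 2,000 cells/well, rested 6 h at 37 C/5% CO2, then given compounds in DMSO by pin tool and incubated 17.5 h at 37 C. Viability came from CellTiter-Fluor fluorescence after 30 min.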

[46] = qHTS assay to identify small molecule phospholipidosis (PLD) inducers (AID 1259344; active = well fitted curve in the direction sought with a large enough effect; an effect the other way counts as inactive or inconclusive)
In short: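 HepG2 cells on collagen I, attached 4 h at 37 C, were co-treated with compound and LipidTOX Red dye for 24 h at 37 C, then fixed with paraformaldehyde plus Hoechst 33342 and imaged by high-content microscopy for phospholipid accumulation.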

Measured: Potency

Chain of Estrogen receptor (Homo sapiens) (P03372 whole entry, looked up): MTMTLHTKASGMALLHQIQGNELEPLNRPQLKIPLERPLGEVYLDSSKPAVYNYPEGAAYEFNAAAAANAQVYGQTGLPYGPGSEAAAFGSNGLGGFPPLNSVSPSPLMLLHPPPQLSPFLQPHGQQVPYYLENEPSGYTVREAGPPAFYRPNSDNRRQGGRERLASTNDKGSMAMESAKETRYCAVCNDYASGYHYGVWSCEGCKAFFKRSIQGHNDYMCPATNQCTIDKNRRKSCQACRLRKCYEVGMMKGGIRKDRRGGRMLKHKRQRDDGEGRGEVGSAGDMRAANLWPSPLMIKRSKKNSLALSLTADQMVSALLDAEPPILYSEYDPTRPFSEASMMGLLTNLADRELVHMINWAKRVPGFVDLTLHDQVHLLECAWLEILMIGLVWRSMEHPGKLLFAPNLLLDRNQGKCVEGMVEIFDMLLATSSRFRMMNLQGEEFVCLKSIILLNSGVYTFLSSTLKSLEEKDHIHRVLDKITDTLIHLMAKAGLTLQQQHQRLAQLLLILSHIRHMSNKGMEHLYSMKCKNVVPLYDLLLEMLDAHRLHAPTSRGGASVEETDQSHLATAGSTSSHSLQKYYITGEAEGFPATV
Chain of Androgen receptor (Homo sapiens) (P10275 whole entry, looked up): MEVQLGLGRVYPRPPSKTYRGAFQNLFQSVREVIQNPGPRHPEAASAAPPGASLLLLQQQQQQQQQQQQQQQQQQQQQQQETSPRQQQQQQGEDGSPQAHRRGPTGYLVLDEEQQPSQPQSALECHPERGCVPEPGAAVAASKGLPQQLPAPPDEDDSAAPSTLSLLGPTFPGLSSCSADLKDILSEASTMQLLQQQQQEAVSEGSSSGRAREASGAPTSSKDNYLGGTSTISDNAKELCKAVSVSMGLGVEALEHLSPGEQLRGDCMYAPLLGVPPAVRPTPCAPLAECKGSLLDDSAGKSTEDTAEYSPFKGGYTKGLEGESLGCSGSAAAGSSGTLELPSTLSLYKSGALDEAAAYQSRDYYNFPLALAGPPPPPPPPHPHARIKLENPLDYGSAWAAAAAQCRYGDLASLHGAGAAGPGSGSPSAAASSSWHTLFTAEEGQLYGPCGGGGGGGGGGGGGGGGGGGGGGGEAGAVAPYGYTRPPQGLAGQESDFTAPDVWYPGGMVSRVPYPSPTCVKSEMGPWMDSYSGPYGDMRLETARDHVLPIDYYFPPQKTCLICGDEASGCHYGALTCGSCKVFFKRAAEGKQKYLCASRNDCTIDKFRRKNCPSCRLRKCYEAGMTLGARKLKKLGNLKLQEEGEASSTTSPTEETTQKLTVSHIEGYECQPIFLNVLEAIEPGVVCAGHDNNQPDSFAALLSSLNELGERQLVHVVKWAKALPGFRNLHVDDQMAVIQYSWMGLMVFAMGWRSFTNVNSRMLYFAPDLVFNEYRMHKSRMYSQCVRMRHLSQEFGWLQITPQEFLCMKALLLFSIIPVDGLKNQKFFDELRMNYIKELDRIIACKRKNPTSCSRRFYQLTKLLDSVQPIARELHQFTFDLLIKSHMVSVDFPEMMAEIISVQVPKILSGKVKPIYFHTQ
Chain of Glucocorticoid receptor (Homo sapiens) (P04150 whole entry, looked up): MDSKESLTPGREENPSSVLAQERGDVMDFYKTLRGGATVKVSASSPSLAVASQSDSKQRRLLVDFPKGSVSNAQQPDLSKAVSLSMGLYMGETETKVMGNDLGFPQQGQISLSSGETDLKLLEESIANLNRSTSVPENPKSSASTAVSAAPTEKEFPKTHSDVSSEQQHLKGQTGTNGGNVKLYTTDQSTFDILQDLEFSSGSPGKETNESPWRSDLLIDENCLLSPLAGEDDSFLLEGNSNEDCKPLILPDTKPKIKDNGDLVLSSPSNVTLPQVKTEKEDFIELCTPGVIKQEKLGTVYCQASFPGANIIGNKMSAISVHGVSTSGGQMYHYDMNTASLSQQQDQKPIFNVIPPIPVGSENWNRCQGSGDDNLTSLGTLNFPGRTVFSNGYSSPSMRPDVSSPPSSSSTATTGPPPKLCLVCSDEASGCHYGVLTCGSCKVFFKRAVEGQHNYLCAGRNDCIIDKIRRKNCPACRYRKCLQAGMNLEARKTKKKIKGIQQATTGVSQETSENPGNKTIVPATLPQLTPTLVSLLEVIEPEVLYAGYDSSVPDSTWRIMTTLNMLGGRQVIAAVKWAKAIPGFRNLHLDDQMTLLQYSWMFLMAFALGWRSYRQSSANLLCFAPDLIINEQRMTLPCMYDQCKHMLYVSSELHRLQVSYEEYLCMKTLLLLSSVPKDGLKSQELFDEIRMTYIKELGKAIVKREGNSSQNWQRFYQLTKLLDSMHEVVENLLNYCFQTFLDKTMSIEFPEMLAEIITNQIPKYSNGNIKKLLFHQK
Chain of Aromatase (Homo sapiens) (P11511 whole entry, looked up): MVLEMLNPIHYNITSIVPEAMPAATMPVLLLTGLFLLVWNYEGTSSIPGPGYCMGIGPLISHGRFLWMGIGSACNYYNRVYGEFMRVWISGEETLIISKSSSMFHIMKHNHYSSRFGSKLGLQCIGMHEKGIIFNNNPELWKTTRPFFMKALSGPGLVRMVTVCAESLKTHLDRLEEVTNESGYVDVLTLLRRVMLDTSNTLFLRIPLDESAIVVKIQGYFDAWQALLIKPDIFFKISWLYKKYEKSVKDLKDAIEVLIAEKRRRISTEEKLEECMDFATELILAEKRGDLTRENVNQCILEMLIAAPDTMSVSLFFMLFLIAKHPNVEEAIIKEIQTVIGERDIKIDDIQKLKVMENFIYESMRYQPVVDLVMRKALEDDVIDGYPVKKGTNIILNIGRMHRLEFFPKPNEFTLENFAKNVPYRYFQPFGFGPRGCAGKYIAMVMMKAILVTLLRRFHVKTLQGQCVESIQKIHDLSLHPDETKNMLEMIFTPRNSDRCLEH
Chain of Peroxisome proliferator-activated receptor gamma (Homo sapiens) (P37231 whole entry, looked up): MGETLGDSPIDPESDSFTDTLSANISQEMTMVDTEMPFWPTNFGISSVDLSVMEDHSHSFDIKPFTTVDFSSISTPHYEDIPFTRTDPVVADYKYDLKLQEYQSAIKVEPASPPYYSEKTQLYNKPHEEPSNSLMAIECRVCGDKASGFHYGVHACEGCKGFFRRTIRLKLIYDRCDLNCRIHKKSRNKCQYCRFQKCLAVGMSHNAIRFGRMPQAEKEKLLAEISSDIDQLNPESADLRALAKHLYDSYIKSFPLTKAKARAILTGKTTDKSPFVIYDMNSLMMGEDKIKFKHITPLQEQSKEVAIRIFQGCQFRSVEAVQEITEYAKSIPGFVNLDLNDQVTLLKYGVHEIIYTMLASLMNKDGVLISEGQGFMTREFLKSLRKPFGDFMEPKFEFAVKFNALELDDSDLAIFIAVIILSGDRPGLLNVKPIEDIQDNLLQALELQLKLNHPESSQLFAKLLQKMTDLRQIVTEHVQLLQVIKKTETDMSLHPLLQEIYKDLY

NC(=O)CN1CC(O)CC1=O (configuration not stated)
inactive: all assays above
